CHX counter: counter-screen for Shiga toxin inhibitors: cycloheximide protein synthesis inhibition | cell reporter, cycloheximide protein synthesis inhibition counterscreen | max response, % | 300,000 tested, 12% active; in the data active = max response mostly above about 13%, no sharp cut-off; inactive = mostly below about 14%; note: read at 38.3 µM for the half of the compounds with a filed dose; 0% is about no effect
Pf growth 48h: P. falciparum growth inhibition at 48 hours (one generation) | P. falciparum luciferase growth in erythrocytes, 48 h | Potency, µM (highest dose often 28.7 µM), without a hit: top-dose activity change, negative = inhibition, usual class: inhibitors | 310,000 tested, 5.9% active | AID 504832; note: potency is the fitted concentration of half-maximal effect; % is set by controls: 0 for no effect and ±100 for the full control effect
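In quantitative HTS format, infected erythrocytes bearing luciferase-reporter parasites were treated for a single generation at 37 C. Luminescence after adding detection reagent served as the growth measure.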
NS1 inh: inhibitors of influenza NS1 protein function; Potency, µM (series often up to 46.1 µM), for the others: top-dose activity, positive = more growth; AID 2326; 270,000 tested, 0.4% active; calls by dose curve; note: potency is the fitted concentration of half-maximal effect; actives are rising curves; nearly all actives have a fitted effect of over 50% in size
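A cell-based growth assay was used: compounds that relieve NS1-induced slow growth of budding yeast raise OD600. Assay medium was yeast nitrogen base with ammonium sulphate and -URA supplement, pH 6.0, with 2% galactose.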
Pf growth 96h: inhibits malaria parasite growth, 96 h; P. falciparum luciferase reporter growth, 96 h; Potency, µM (highest dose often 28.7 µM), without a hit: top-dose activity change, negative = inhibition, actives largely listed as inhibitors; 320,000 tested, 6.9% active; AID 504834; note: potency is the fitted concentration of half-maximal effect; % is set by controls: 0 for no effect and ±100 for the full control effect
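Erythrocytes infected with luciferase-expressing P. falciparum were dispensed at 2% hematocrit and 0.05% parasitemia (final), then incubated with compounds 96 hours at 37 C in 5% CO2. Luminescence after detection reagent addition reported growth.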
Shiga toxin inh: Shiga toxin inhibition | inhibition, % at 38.7 µM | AID 2315 | 290,000 tested, 9.2% active | Vero cells, Shiga toxin protein synthesis inhibition reporter; in the data active = inhibition mostly above about 28%, no sharp cut-off; inactive = mostly below about 43%; note: 0% is about no effect
* marks the source's active call; other numbers are inactive results; ? = inconclusive; / = no result given; + = active, no number; [ ] = another dose, or the depositor's remark. Hits are enriched below; roughly 21% of the tested compounds scored in any of these assays. Unless noted, calls come from the whole dose curve; as a rule, active = well fitted inhibition curve with a large enough effect; inconclusive = small, poorly fitted or top-dose-only effect, or another doubt; inactive = no such curve, though single readings can be large or run the other way.

SMILES	CHX counter	Pf growth 48h	NS1 inh	Pf growth 96h	Shiga toxin inh
CCOC(=O)c1ccc(NC(=O)c2cn(CCC#N)nc2-c2ccc3c(c2)OCCO3)cc1	-2	?	-23%	?	-8
CC(C)C[C@H]1C(=O)N2CCCC2[C@]2(O)O[C@](NC(=O)[C@@H]3C=C4c5cccc6[nH]cc(c56)CC4N(C)C3)(C(C)C)C(=O)N12 (stereo partly drawn)	-1	2.6µM*	30%	2.3µM*	-9
COc1cc2c(cc1OC)CN(C(=O)c1ccc(OC)c(S(=O)(=O)N3CCOCC3)c1)CC2	24*	?	-12%	/	38
[O-][N+](=Nc1ccccc1)c1ccccc1	/	26%	/	31%	/
O=C(OCn1nnc2ccccc2c1=O)c1cc(-c2ccccc2)nc2ccccc12	6	11%	9%	37%	-6
Brc1c(CSc2nc3ccccc3s2)nc2ncccn12	23*	3%	-4%	3.3µM*	43
O=C(NCCO)/C(=C/c1ccc2c(c1)OCO2)NC(=O)c1ccc(Br)cc1	41*	-15%	-7%	-18%	74*
Cc1cc2c(cc1S(=O)(=O)Nc1ccc(C(C)C)cc1)OCCN2C	/	?	/	12µM*	/
CC(C)CC(=O)N1CCN(S(C)(=O)=O)CC1	8	7%	-6%	72%	-3
COc1ccc(-n2cnc3sc4c(c3c2=O)CCCC4)cc1	25	29%	-2%	-13%	72*
CCN1CCN(CCC(=O)Nc2ccccc2)CC1	2	70%	21%	13µM*	15
O=C1OCc2cccc3cccc1c23	-4	16%	-15%	-17%	-8
CN(C)S(=O)(=O)c1cccc(C(=O)NCCc2ccccc2)c1	48*	260%	-5%	-25%	72*
CCC1(CC)NC(=O)N(CC(=O)OCC(=O)Nc2sccc2C#N)C1=O	0	?	/	0%	-3
Cc1ccc(NCc2ccccc2OCc2ccccc2F)cc1	18*	/	-9%	?	27*
O=C(Nc1nc2c(ccc3ccccc32)s1)c1ccco1	47*	3%	-64%	?	102*
O=c1[nH]cnc2c1sc1nc(C(F)F)cc(-c3ccccc3)c12	/	-7%	/	18%	/
CC(=O)c1cccc(NC(=O)N2CC(C)OC(C)C2)c1 (stereo not drawn)	-3	33%	3%	-28%	-9
Cc1[nH]c2ccccc2c1/C=N/Nc1ccc([N+](=O)[O-])cc1	19*	?	5%	-5%	77*
O=C(CN1CCN(S(=O)(=O)N2CCCCC2)CC1)Nc1cc(Cl)ccc1Cl	-2	-19%	-1%	12%	-23
CCOc1cc2c(cc1OCC)-n1cccc1C(c1cccc(OCC)c1O)NC2 (stereo not drawn)	7	15µM*	1%	-20%	8
CCN1CCN(C(=O)/C=C/c2cccc(Cl)c2)CC1	15*	8%	14%	0%	23
CCOC(=O)c1c(CN(C)C)oc2cc(CN(C)C)c(O)c(CSc3ccccc3)c12	8	0.37µM*	10%	2.3µM*	-16
Cc1ccc2cc(/C=N/Nc3nc4ccccc4[nH]3)c(Cl)nc2c1	55*	0.74µM*	14%	?	93*
O=C(CSc1nc2ccccc2s1)Nc1ncccn1	40*	40%	-9%	137%	13
SMILES	CHX counter	Pf growth 48h	NS1 inh	Pf growth 96h	Shiga toxin inh
Cc1nnc(SCC(=O)NNC(=O)CC#N)[nH]c1=O	-2	18%	?	?	-9
COc1ccccc1CNC(=O)c1ccc(OC(F)F)c(OC)c1	-1	15%	-5%	14%	-1
O=C(Nc1ccc2c(c1)OCCO2)c1ccc2nccnc2c1	33*	127%	-71%	/	35
CCOC(=O)c1cccc(NC(=O)c2ccc(NC(=O)c3ccco3)cc2)c1	-3	?	9%	-2%	-14
CSc1ccc(C2N=C(c3ccccc3)NO2)cc1 (stereo not drawn)	41*	18%	0%	371%	114*
O=C(NCCCO)c1cc2ccccc2[nH]1	-2	0%	6%	43%	25
C=CCn1c(=N)n(CC(=O)OC)c2ccccc21	0	53%	-5%	12µM*	8
CCOC(=O)c1cccc(NC(=O)C(NS(=O)(=O)c2ccc3c(c2)CCN3C(C)=O)C(C)C)c1 (stereo not drawn)	-2	-30%	?	?	2
Cc1c(C=O)c2ccccc2n1CC(=O)NCc1ccc2c(c1)OCO2	-3	-2%	2%	-1%	3
CCNc1ccccc(-c2ccc3ccccc3n2)c1=O	41*	215%	-2%	306%	134*
Cc1ncc(CN2CCCC(C(=O)c3ccc(C(C)(C)C)cc3)C2)s1 (stereo not drawn)	9.9*	?	-4%	?	44
CC(C(=O)O)n1ncc2ccccc2c1=O (stereo not drawn)	-1	2.6µM*	-1%	32%	-5
COc1ccc(C(CC(=O)N2CCCC(C)C2)c2c(OC)cc(OC)c3ccc(=O)oc23)cc1 (stereo not drawn)	5	12µM*	0%	?	-9
CC(C)(C)NCC(O)c1ccccc1Cl (stereo not drawn)	/	?	-6%	?	/
O=C(CN(CCO)c1ccccc1)Nc1cccc(S(=O)(=O)N2CCCC2)c1	1	-29%	/	13µM*	27
COCCNC(=O)c1ccc(NS(=O)(=O)c2ccc3[nH]c(=O)[nH]c3c2)cc1	-1	20%	8%	?	-12
COc1ccc(/C=C/c2nc3ccccc3n2Cc2ccccc2OC)cc1	69*	?	-11%	?	106*
CC(=O)C1=C(S(=O)(=O)c2ccc(C)cc2)CS(=O)(=O)C1	20*	5%	13%	4%	29
Cc1c(C(=O)C(=O)NCC2CCCO2)c2ccccc2n1C (stereo not drawn)	7	4%	/	71%	1
Cc1ccc(C)c(Cn2c(=O)c3c(nc4n3CCN4Cc3ccco3)n(C)c2=O)c1	-2	8.3µM*	-8%	?	74
C/C(=N\NC(=O)c1cc(-c2cccnc2)nc2ccccc12)c1ccc(O)cc1O	9	9.3µM*	?	?	13
CCC(C)(C)C(=O)Nc1nnc(CCc2ccccc2)s1	39*	45%	-5%	1%	80*
O=C(Nc1cccc(S(=O)(=O)N2CCCCC2)c1)C1CC(=O)N(Cc2ccco2)C1 (stereo not drawn)	-4	2%	/	?	7
NC(=S)N=Nc1ccc(NN=C(N)N)cc1	-2	1.2µM*	-85%	?	2
CNS(=O)(=O)c1cccc(C(=O)Nc2cccc(Cl)c2)c1	35*	/	0%	120%	15
COc1ccc(NC(=O)CN2CCc3ccccc3C2)c(OC)c1	13*	1%	-8%	?	-1
COc1cccc(C2=CC(c3ccccc3)n3nnnc3N2)c1 (stereo not drawn)	1	51%	-14%	13%	3
CCCCNC(=S)NC(C)(C)CO	2	7%	3%	12%	-16
Cc1ccc(Cl)cc1Nc1nc(-c2sc(NC(=O)c3ccco3)nc2C)cs1	-3	?	28%	9.3µM*	-18
O=C(c1n[nH]c(=O)c2ccccc12)N1CCN(c2ccccc2Cl)CC1	1	-10%	-3%	?	-8

From PubChem BioAssay
